From PubChem BioAssay (NCI)
“And” between values parts separate entries of the source, which are not always exact repeats. Identical values can stand only once. Compounds without any hit were thinned out: in the full panel of roughly 83,000, 20% have a hit.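 The endpoint reported here, percent growth, reads 100 for growth as untreated, 0 for no net growth and -100 for all cells dead.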 The source made the active and inactive calls. Rule for the calls: active = growth percent below 10; inactive = the rest.

system: MDA-MB-468 breast; test: NCI-60 one-dose screen, 48 h (100 = growth as untreated, 0 = no growth, -100 = all killed); conditions: 10 µM unless noted

SMILES	growth
O=C1/C(=C/c2ccc(OCCCOc3ccc(Cl)cc3)cc2)N=C2SCCCN12	61.2% (inactive)
O=c1[nH]c(-c2ccccc2)nc2sc3cc(O)ccc3c12	93.7% (inactive)
Oc1ccccc1-c1nnc(CNc2ccc(Cl)cc2)o1	-2.17% (active)
COC(=O)C1CN(S(=O)(=O)/N=C2\NC(=O)NC2=C(Cl)Cl)C1	72.5% (inactive)
O=C(NCc1ccc(Cl)cc1Cl)C1CCC(=O)N1c1cccs1 (stereo not given)	115% (inactive)
COc1ccccc1S(=O)Nc1ccccc1 (stereo not given)	97.2% (inactive)
Cc1nc2scc(-c3ccccc3)n2c(=O)c1CCO	101% (inactive)
COC(=O)CCCNC(=O)C(=O)c1c(O)c(O)c(C(C)C)c2cc(C)c(-c3c(C)cc4c(C(C)C)c(O)c(O)c(C(=O)C(=O)NCCCC(=O)OC)c4c3O)c(O)c12	-1.3% (active)
COc1cc(/C=N/NC(=O)c2cnn3c2NC(c2ccccc2)C3)ccc1OCc1ccccc1 (stereo not given)	1.21% (active)
N#CCCc1ccc(O)cc1	104% (inactive)
O=C1C=CC(=O)N1c1cccc(Cl)c1	86.7% (inactive)
Cc1ccc(-n2nnnc2N)c(C)c1	115% (inactive)
Cc1c[nH]c(=O)n(Cc2nnc(CCC(=O)c3nc4ccccc4[nH]3)o2)c1=O	-1.54% (active)
N#Cc1c(Nc2ccccc2)nc2n(c1=O)-c1ccccc1Sc1ccccc1-2	72.8% (inactive)
COc1cc2[nH]c(C(=O)c3cc(OC)c(OC)c(OC)c3)c(N)c2cc1C#CC1CC1	23.4% (inactive)
Cc1ccc(-c2nc(N3CCCNCC3)c3oc(-c4ccc(C)cc4)nc3n2)cc1	5.4% (active)
Nc1c(C(=O)c2ccc(F)cc2)sc2nc3c(cc12)CCCC3	59.9% (inactive)
O=C1CC(=O)N(C(=O)c2nn(-c3ccc(Cl)cc3)cc2O)N1	62.4% (inactive)
COc1cc2cc(Oc3ccc(NC(=O)Nc4ccc(Cl)c(C(F)(F)F)c4)cc3)c(C)nc2cc1OC	-42.7% (active)
COCC(=O)NC/C=C/c1ccc2ncnc(Nc3ccc(Oc4ccc(C)nc4)c(C)c3)c2c1	28.4% (inactive)

SMILES	growth
COc1ccc(S(=O)(=O)NCCCNc2nccc(-c3[nH]c(-c4ccccc4)nc3-c3ccc(Cl)c(O)c3)n2)cc1	78.3% (inactive)
CC(=O)O[C@H]1CC[C@@]2(C)[C@@H](CC[C@@H]3[C@@H]2CC[C@]2(C)C=C(C=O)C[C@@H]32)C1	111% (inactive)
Nc1ccc(S(=O)(=O)c2ccc(N)cc2)cc1	97.5% (inactive) and 101% (inactive)
COc1ccc(CN2c3ccccc3Oc3ccccc32)cc1O	6.51% (active)
S=C(Cc1ccccc1)N1CCN(c2ccccc2Cl)CC1	101% (inactive)
O=C(CCN1CCCC1)Nc1ccc2c(NCCCCc3ccccc3)c3ccccc3nc2c1	-74.7% (active)
COc1ccc(Cn2cc(COc3ccc4c5ccnc(C)c5n(CCCc5ccccc5)c4c3)nn2)cc1	62.5% (inactive)
COc1ccc(NC(=O)c2ccc(Nc3ncnc4c3cnn4-c3cccc(F)c3)cc2)cc1	100% (inactive)
CC(=O)Oc1ccccc1C(=O)N=C1[Se]CCCN1C(=O)c1ccccc1OC(C)=O	-19.2% (active)
COc1ccc(C(=O)n2nc(CC(=O)NCc3ccccc3)nc2N)cc1	105% (inactive)
Cc1cc(Nc2cccc(C(F)(F)F)c2)n2c(nc3ccccc32)c1C#N	-4.87% (active)
COc1cc(C(=O)N/N=C/c2cccc([N+](=O)[O-])c2)cc(OC)c1OC	6.95% (active)
Cc1nc(/N=C(\N)NC(=O)Nc2cccc(Cl)c2)sc1C	55.2% (inactive)
O=c1c2ccccc2n(C[C@H]2CO2)c2ccccc12	-7.32% (active)
COC(=O)c1ccc(C(C)C)cc1	110% (inactive)
N=c1c2c(=N)n3c(nc2nc2n1-c1ccccc1Sc1ccccc1-2)sc1cc(Cl)ccc13	-11.8% (active)
CC(=O)OCC1OC(OC2=C(CC=C(Cl)Cl)C(=O)c3ccccc3C2=O)C(OC(C)=O)C(OC(C)=O)C1OC(C)=O (stereo not given)	-61.7% (active)
O=C(O)CCC(=O)Nc1nnc(-c2ccccc2)s1	116% (inactive)
O=C1/C(=C/c2ccc([N+](=O)[O-])cc2)Oc2ccc(O)cc21	-63.3% (active)
Cc1ccccc1CNc1ncnc2[nH]ncc12	87.7% (inactive)
